Assay outcomes: PubChem BioAssay, National Center for Advancing Translational Sciences (NCATS)
HT1080-NT tox: qHTS for induction of synthetic lethality in tumor cells producing 2HG: qHTS for the HT-1080-NT fibrosarcoma cell line; HT-1080-NT fibrosarcoma viability, CellTiter-Glo ATP luminescence, 48 h; Potency, µM (top dose mostly 46.1 µM), inactives show top-dose activity, negative = less viability, hits mostly cytotoxic; 360,000 tested, 1.6% active; AID 686970, 2013;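 further: NT is the 2HG producing partner of a matched IDH1 knockdown line; 0% = DMSO-treated cells and -100% = media-only wells without cells; nearly all actives have a fitted effect of over 55% in size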
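Luminescent CellTiter-Glo readout after 48 hours of compound exposure at 37 degrees C defined viability of HT-1080-NT cells. Activity was normalized to DMSO wells and cell-free media wells; concentration-response curves were fitted and assigned curve classes.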
SW480 rerep: A quantitative high throughput screen for small molecules that induce DNA re-replication in SW480 colon adenocarcinoma cells; Potency, µM (series often up to 46.1 µM), for the others: top-dose re-replication activation, most hits filed as activators; 340,000 tested, 1.8% active; SW480 DNA re-replication, Hoechst DNA content imaging, 48 h; further: % of control where 0% means no effect; nearly all actives have a fitted effect of over 55% in size
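Image-based DNA-content assay: after two days of treatment, nuclei were labelled with the DNA dye Hoechst and imaged, and hits were compounds raising the count of nuclei showing high fluorescence intensity.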
KB-3-1 cytotox: qHTS assay for MDR1-selective chemotherapeutics: Primary screen using the parental adenocarcinoma cell KB-3-1; KB-3-1 viability, CellTiter-Glo ATP luminescence, 72 h; Potency, µM (titrated, usually from 46.1 µM), most hits filed as cytotoxic; 400,000 tested, 1.4% active; AID 1347075, 2019; further: on the % scale 0 is the no-effect control and ±100 the full control effect; nearly all actives have a fitted effect of over 60% in size
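Using CellTiter-Glo luminescence, growth of non-resistant KB-3-1 adenocarcinoma cells is assessed 72 h after pin-tool compound addition at 37 °C. Normalized responses across the concentration series yield fitted curves.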
MCF10A rereplic: A quantitative high throughput screen for small molecules that induce DNA re-replication in MCF 10a normal breast cells. MCF 10A DNA re-replication, Hoechst nuclear intensity, 48 h. Potency, µM (top dose mostly 46.1 µM), without a hit: at the top dose activity, positive = re-replication, most hits filed as activators. 350,000 tested, 2.9% active. AID 624296, 2012; further: % of control where 0% means no effect; nearly all actives have a fitted effect of over 50% in size
KB-V1 MDR tox: qHTS assay for MDR1-selective chemotherapeutics: Primary screen using the drug-selected MDR subline cells KB-V1; Potency, µM (top dose mostly 46.1 µM), usual class: cytotoxic; KB-V1 MDR cells viability, CellTiter-Glo, 72 h; 400,000 tested, 3.4% active; further: on the % scale 0 is the no-effect control and ±100 the full control effect; nearly all actives have a fitted effect of over 60% in size
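Potencies derive from concentration-effect curves fitted to normalized luminescence (CellTiter-Glo) of KB-V1 cells treated for 72 h at 37 degrees C in phenol-red-free DMEM containing 10% FBS.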
HT1080 IDH1KD tx: qHTS for induction of synthetic lethality in tumor cells producing 2HG: qHTS for the HT-1080-IDH1KD cell line; HT-1080 IDH1 knockdown viability, ATP luminescence, 48 h; Potency, µM (titrated, usually from 46.1 µM), for the others: at the top dose activity, negative = toxicity, hits mostly cytotoxic; 360,000 tested, 2% active;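 further: 0% = DMSO wells and -100% = cell-free medium wells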
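Viability of IDH1-knockdown HT-1080 fibrosarcoma cells was assessed by CellTiter-Glo after 48 h at 37 °C with titrated compound; concentration-effect curves were classified by fit quality and response size.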
An asterisk follows results filed as active; ! = not confirmed by another sample; [ ] = remark or other dose. In the library only some 7.9% were active in any assay of this set; here they are far more common. The call rests on the fitted dose curve; in most records, active means well fitted curve in the direction sought with a large enough effect; inconclusive means small, poorly fitted or top-dose-only effect, or another doubt; inactive means no such curve, though single readings can be large; an effect the other way counts as inactive or inconclusive. Potency means the concentration at half of the fitted maximal effect.

What do the screens show for `CCCOc1ccc(/C(O)=C2\C(=O)C(=O)N(c3ccccn3)C2c2ccccc2F)cc1C` (stereo not given)?
HT1080-NT tox: inconclusive; SW480 rerep: 21%; KB-3-1 cytotox: inactive; MCF10A rereplic: inconclusive; KB-V1 MDR tox: 18µM*; HT1080 IDH1KD tx: inconclusive

Results for CC(C)(O)c1ccccc1CC[C@@H](SCC1(CC(=O)O)CC1)c1cccc(/C=C/c2ccc3ccc(Cl)cc3n2)c1 ?
HT1080-NT tox: 16%; SW480 rerep: inconclusive; KB-3-1 cytotox: inactive; MCF10A rereplic: inconclusive; KB-V1 MDR tox: inactive; HT1080 IDH1KD tx: -5%

How did O=C(CCN1CCOCC1)c1ccc2c(c1)OCCO2 do in these assays?
HT1080-NT tox: inconclusive; SW480 rerep: inconclusive; KB-3-1 cytotox: inconclusive; MCF10A rereplic: 6.5µM*; KB-V1 MDR tox: inactive; HT1080 IDH1KD tx: inconclusive

Results for Cc1[nH]n2c(=O)cc(C(C)C)nc2c1-c1ccccc1 ?
HT1080-NT tox: -4%; SW480 rerep: 5%; KB-3-1 cytotox: inconclusive; MCF10A rereplic: inconclusive; KB-V1 MDR tox: inconclusive; HT1080 IDH1KD tx: inconclusive

Results for Brc1ccc(C2=Nn3c(nnc3-c3n[nH]c4c3CCC4)SC2)cc1 ?
HT1080-NT tox: 1.2µM*; SW480 rerep: inconclusive; KB-3-1 cytotox: 0.33µM*; MCF10A rereplic: inconclusive; KB-V1 MDR tox: 1.2µM*; HT1080 IDH1KD tx: 0.65µM*

What do the screens show for `C/C(CC(=O)Nc1ccc([N+](=O)[O-])cc1)=N\NC(=O)c1ccccc1O`?
HT1080-NT tox: -27%; SW480 rerep: 25%; KB-3-1 cytotox: inactive; MCF10A rereplic: inconclusive; KB-V1 MDR tox: inactive; HT1080 IDH1KD tx: -25%

Results for CCCC(=O)N(c1ccc2oc(C)c(C(C)=O)c2c1)S(=O)(=O)c1ccc(CC)cc1 ?
KB-3-1 cytotox: 3.7µM*; KB-V1 MDR tox: 2.9µM*

What do the screens show for `C=CCNc1nc(N2CCCC2)nc2ccccc12`?
HT1080-NT tox: -30%; SW480 rerep: -3%; KB-3-1 cytotox: inconclusive; MCF10A rereplic: 1%; KB-V1 MDR tox: inactive; HT1080 IDH1KD tx: inconclusive

How did CCOC(=O)c1c(NC(N)=O)sc(C)c1C do in these assays?
HT1080-NT tox: 0%; SW480 rerep: -22%; KB-3-1 cytotox: inactive; MCF10A rereplic: 3%; KB-V1 MDR tox: inconclusive; HT1080 IDH1KD tx: 4%

What do the screens show for `CCn1c(SC)nc2cc(S(=O)(=O)N3CCCCC3)ccc21`?
HT1080-NT tox: -9%; SW480 rerep: 29%; KB-3-1 cytotox: 21µM*; MCF10A rereplic: 1%; KB-V1 MDR tox: inactive; HT1080 IDH1KD tx: inconclusive

What do the screens show for `Cc1ccc(Cn2c(/C=C/c3ccco3)nc3ccccc32)cc1`?
HT1080-NT tox: -1%; SW480 rerep: -9%; KB-3-1 cytotox: inactive; MCF10A rereplic: -2%; KB-V1 MDR tox: inconclusive; HT1080 IDH1KD tx: inconclusive

Results for Cc1ccc([N+](=O)[O-])c(OCCN2C(=O)NC(C)(C)C2=O)c1 ?
HT1080-NT tox: 1%; SW480 rerep: -76%; KB-3-1 cytotox: inactive; MCF10A rereplic: -6%; KB-V1 MDR tox: inactive; HT1080 IDH1KD tx: 3%

Results for Nc1ccc(NC(=O)c2cccc(C(=O)Nc3ccc(N)cc3Cl)c2)c(Cl)c1 ?
HT1080-NT tox: inconclusive; SW480 rerep: inconclusive; KB-3-1 cytotox: inconclusive; MCF10A rereplic: inconclusive; KB-V1 MDR tox: inconclusive; HT1080 IDH1KD tx: 16µM*

What do the screens show for `C[C@H](NC(=O)c1ccccc1Cl)C(=O)NCCc1ccc(S(N)(=O)=O)cc1`?
HT1080-NT tox: 13%; SW480 rerep: 5%; KB-3-1 cytotox: inactive; MCF10A rereplic: -1%; KB-V1 MDR tox: inactive; HT1080 IDH1KD tx: 15%

How did COc1ccc(CC(=O)Cc2ccc(OC)c(OC)c2)cc1OC do in these assays?
HT1080-NT tox: -5%; KB-3-1 cytotox: inactive; KB-V1 MDR tox: inactive; HT1080 IDH1KD tx: 8%

How did Cc1[nH]nc(N=CC2=C(O)CC(C)(C)CC2=O)c1-c1ccc(Cl)cc1 do in these assays?
HT1080-NT tox: 4%; SW480 rerep: inconclusive; KB-3-1 cytotox: inactive; MCF10A rereplic: 18µM*!; KB-V1 MDR tox: 21µM*!; HT1080 IDH1KD tx: 1%

What do the screens show for `CC(=O)c1ccc(N(CC(=O)NCc2ccc3c(c2)OCO3)C(=O)c2csnn2)cc1`?
HT1080-NT tox: -5%; SW480 rerep: -7%; KB-3-1 cytotox: inactive; MCF10A rereplic: -4%; KB-V1 MDR tox: inactive; HT1080 IDH1KD tx: -6%

Results for Cn1nc(-c2ccc(F)cc2)nc2c(=O)n(C)c(=O)nc1-2 ?
KB-3-1 cytotox: 2.9µM*; KB-V1 MDR tox: 5.2µM*

How did CC(=O)C(C(c1ccccc1)c1c[nH]c2ccccc12)[N+](=O)[O-] (stereo not given) do in these assays?
HT1080-NT tox: inconclusive; SW480 rerep: inconclusive; KB-3-1 cytotox: 7.3µM*; MCF10A rereplic: inconclusive; KB-V1 MDR tox: inconclusive; HT1080 IDH1KD tx: 23µM*

What do the screens show for `CSc1n[nH]c(-c2ccc(C(F)(F)F)cc2)n1`?
HT1080-NT tox: 25%; SW480 rerep: 2%; KB-3-1 cytotox: inactive; MCF10A rereplic: 17%; KB-V1 MDR tox: inactive; HT1080 IDH1KD tx: -22%

How did CCCCCCCCCC[n+]1cccc2c3ccccc3ccc21 do in these assays?
HT1080-NT tox: 4.1µM*; SW480 rerep: 21%; KB-3-1 cytotox: 1.2µM*; MCF10A rereplic: 31%; KB-V1 MDR tox: inactive; HT1080 IDH1KD tx: 2.3µM*

What do the screens show for `Cc1ccc(S(=O)(=O)N2CCN(c3nc(-c4ncco4)nc4ccccc34)CC2)cc1`?
HT1080-NT tox: -9%; HT1080 IDH1KD tx: -7%

Results for Cc1nn(C)c(C)c1NS(=O)(=O)c1cccc(Br)c1 ?
HT1080-NT tox: -11%; SW480 rerep: -6%; KB-3-1 cytotox: inactive; MCF10A rereplic: -2%; KB-V1 MDR tox: inactive; HT1080 IDH1KD tx: -11%

How did CC(=O)Nc1cccc(NC(=O)Cc2cccs2)c1 do in these assays?
HT1080-NT tox: -3%; SW480 rerep: 3%; KB-3-1 cytotox: inactive; MCF10A rereplic: 1%; KB-V1 MDR tox: inactive; HT1080 IDH1KD tx: 0%
